What all share (assay): NCI-60 one-dose screen, 48 h (100 = growth as untreated, 0 = no growth, -100 = all killed)
The subject of one assay is NCI-H226 lung. Conditions: 10 µM.
For a further assay, the system named is NCI-H322M lung. Conditions: 10 µM.
For another assay, the system named is HOP-62 NSCLC. The following applies: 10 µM.
The next assay has as its system NCI-H460 lung. Conditions: 10 µM.
The test system of another assay is NCI-H522 lung. The following applies: 10 µM.
The subject of another assay is COLO 205 colon. Conditions: 10 µM.
In another assay the test system is DU-145 prostate. Conditions: 10 µM.
The test system of the next assay is K-562 leukemia. Conditions: 10 µM.
The subject of another assay is SF-539 CNS. Conditions: 10 µM.
The next assay has as its system M14 melanoma. Conditions: 10 µM.
Another assay relates to HCT-15 colon. Conditions: 10 µM.
For another assay, the system named is HT29 colon. Conditions: 10 µM.
The next assay has as its system SNB-75 CNS. Conditions: 10 µM.
The next assay relates to SNB-19 CNS. Conditions: 10 µM.
A further assay relates to LOX IMVI melanoma. The following applies: 10 µM.
For the next assay, the system named is MOLT-4 leukemia. Conditions: 10 µM.
Another assay deals with SR leukemia. Conditions: 10 µM.
The next assay has as its system RPMI-8226 leukemia. The following applies: 10 µM.
The test system of a further assay is SK-OV-3 ovarian. The following applies: 10 µM.
Another assay relates to MDA-MB-468 breast. Conditions: 10 µM unless noted.

We go through eight molecules from PubChem BioAssay (NCI).

The panel holds about 83,000 compounds, 20% with a hit somewhere; the sample as a whole holds those more often.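 The test compound was applied at a single concentration to cells in 96-well plates for 48 hours, and percent growth was recorded.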 A number with no mark means an inactive call. Active and inactive are the calls of the source. The calls were made as follows: active = growth percent below 10; inactive = the rest.

For `Nc1nnc(-c2c[nH]c3ncc(Br)cc23)c(-c2c[nH]c3ccc(Br)cc23)n1`, the growth is 35.8% in the assay on NCI-H226 lung; 63% in the assay with NCI-H322M lung; 44.5% in the assay with HOP-62 NSCLC; 26.5% with NCI-H460 lung; 21.9% in the assay on NCI-H522 lung; 0.336% (active) in the assay on COLO 205 colon. Also, the growth in the assay on DU-145 prostate is 32.5%; in the assay with K-562 leukemia, 15.2%; with SF-539 CNS, 19.9%; in the assay with M14 melanoma, 34.5%; in the assay with HCT-15 colon, 31.7%; in the assay with HT29 colon it was 30.9%. The growth in the assay on SNB-75 CNS is 43.4%; in the assay on SNB-19 CNS, 46.7%; with LOX IMVI melanoma, 37.6%; in the assay with MOLT-4 leukemia it was 5.25% (active); with SR leukemia it was 6.57% (active); in the assay on RPMI-8226 leukemia, 10.9%. Moreover, the growth in the assay with SK-OV-3 ovarian was 66.6%; with MDA-MB-468 breast, 8.52% (active).

`O=C(c1ccccc1)c1ccc2nc(-c3ccccc3Br)[nH]c2c1`: the growth was -27.8% (active) in the assay with NCI-H226 lung; -96.2% (active) with NCI-H322M lung; -46.6% (active) in the assay on HOP-62 NSCLC; -22.4% (active) in the assay with NCI-H460 lung; -74.9% (active) in the assay with NCI-H522 lung; -75.5% (active) in the assay on COLO 205 colon. Further, the growth is -76% (active) in the assay with DU-145 prostate; -3.28% (active) in the assay on K-562 leukemia; -96.1% (active) in the assay with SF-539 CNS; -70.1% (active) in the assay on M14 melanoma; -37.7% (active) in the assay on HCT-15 colon; -71.3% (active) with HT29 colon. For the same molecule, the growth in the assay on SNB-75 CNS is -41.9% (active); with SNB-19 CNS, 4.77% (active); in the assay with LOX IMVI melanoma, -94.6% (active); in the assay on MOLT-4 leukemia, -15.3% (active); in the assay on SR leukemia, -22.8% (active); with RPMI-8226 leukemia, -17.9% (active). Moreover, the growth was 24% in the assay on SK-OV-3 ovarian and -57.2% (active) in the assay on MDA-MB-468 breast.

Turning to `COc1cc(Nc2nc(O)c(/C=C3\C=Nc4ccccc43)s2)cc(OC)c1OC`, the growth in the assay on NCI-H226 lung was -46.5% (active); with NCI-H322M lung, -47.7% (active); with HOP-62 NSCLC, -65.9% (active); in the assay with NCI-H460 lung it was -77.6% (active); with NCI-H522 lung, -13.6% (active); with COLO 205 colon, -5.44% (active). For the same molecule, the growth was -57.6% (active) with DU-145 prostate; 3.33% (active) in the assay on K-562 leukemia; -85.3% (active) with SF-539 CNS; -18.7% (active) in the assay with M14 melanoma; -0.515% (active) in the assay with HCT-15 colon; -50.7% (active) in the assay with HT29 colon. Besides, the growth is -63.8% (active) in the assay with SNB-75 CNS; -39.4% (active) in the assay with SNB-19 CNS; -61.5% (active) with LOX IMVI melanoma; 2.95% (active) with MOLT-4 leukemia; 2.6% (active) in the assay with SR leukemia; -25.1% (active) in the assay with RPMI-8226 leukemia. Besides, the growth is -59.3% (active) in the assay on SK-OV-3 ovarian and -19.9% (active) in the assay on MDA-MB-468 breast.

Take `COc1ccc(-n2c(SCC(=O)NNS(=O)(=O)c3ccccc3)nc3ccc(Cl)cc3c2=O)cc1`: the growth in the assay with NCI-H226 lung was 91%; in the assay with NCI-H322M lung it was 98.1%; with HOP-62 NSCLC it was 96.6%; in the assay on NCI-H460 lung, 115%; in the assay on NCI-H522 lung, 86.5%; in the assay with COLO 205 colon, 120%. The growth is 113% with DU-145 prostate; 99.5% in the assay on K-562 leukemia; 97.6% with SF-539 CNS; 104% in the assay on M14 melanoma; 92% in the assay on HCT-15 colon; 114% with HT29 colon. Further, the growth with SNB-75 CNS was 98.7%; in the assay with SNB-19 CNS, 98.6%; in the assay on LOX IMVI melanoma it was 87.2%; with MOLT-4 leukemia, 93.4%; with SR leukemia, 78.9%; with RPMI-8226 leukemia it was 99%. For the same molecule, the results for the growth in the assay with SK-OV-3 ovarian and in the assay with MDA-MB-468 breast were 66.1% and 102%, respectively.

As for `O=C(CN1CCN(c2ncnc3c2cnn3-c2ccccc2)CC1)Nc1ccc(Cl)cc1`, the growth in the assay with NCI-H226 lung is 67.5%; in the assay with NCI-H322M lung, 78.9%; with HOP-62 NSCLC it was 85.7%; in the assay on NCI-H460 lung, 53.3%; with NCI-H522 lung it was -83.1% (active); in the assay with COLO 205 colon, 56.7%. For the same molecule, the growth was 57.5% in the assay with DU-145 prostate; 42.4% in the assay on K-562 leukemia; 76.1% in the assay on SF-539 CNS; 59.4% with M14 melanoma; 45% with HCT-15 colon; 63.4% with HT29 colon. The growth in the assay with SNB-75 CNS was 69.7%; in the assay with SNB-19 CNS, 66.5%; in the assay on LOX IMVI melanoma it was 39.9%; in the assay with MOLT-4 leukemia, 7.06% (active); in the assay with SR leukemia, 36.9%; in the assay on RPMI-8226 leukemia it was 44.4%. Moreover, the growth is 79.2% with SK-OV-3 ovarian and 42.5% in the assay with MDA-MB-468 breast.

Turning to `COc1ccc(NCc2cn(-c3ccc(C(=O)O)cc3)nc2-c2ccc(F)cc2)cc1C(F)(F)F`, the growth is 66.3% with NCI-H226 lung; 62% with NCI-H322M lung; 66.3% in the assay with HOP-62 NSCLC; 37.2% in the assay with NCI-H460 lung; 40.2% with NCI-H522 lung; 71.2% in the assay with COLO 205 colon. Also, the growth is 69.3% in the assay with DU-145 prostate; 41.3% with K-562 leukemia; 53.9% in the assay on SF-539 CNS; 51.5% with M14 melanoma; 43.7% in the assay on HCT-15 colon; 51% in the assay with HT29 colon. The growth with SNB-75 CNS was 79.1%; in the assay with SNB-19 CNS, 39.3%; with LOX IMVI melanoma, 43.8%; with MOLT-4 leukemia, 40.7%; in the assay with SR leukemia it was 50.7%; with RPMI-8226 leukemia, 37.6%. For the same molecule, the growth was 112% in the assay on SK-OV-3 ovarian and 65.1% in the assay with MDA-MB-468 breast.

On to `COc1ccc2[nH]cc(-c3nc(N)nnc3-c3cn(C)c4ncc(Br)cc34)c2c1`, for which the growth with NCI-H226 lung is 8.48% (active); with NCI-H322M lung, 35%; with HOP-62 NSCLC, 26.5%; with NCI-H460 lung, 1.08% (active); in the assay with NCI-H522 lung it was -55.1% (active); in the assay on COLO 205 colon it was -73.9% (active). Besides, the growth in the assay with DU-145 prostate was 11.1%; in the assay with K-562 leukemia it was 3% (active); with SF-539 CNS it was -3.25% (active); with M14 melanoma it was 6.91% (active); in the assay on HCT-15 colon it was 12.3%; in the assay with HT29 colon, -27.1% (active). Further, the growth in the assay on SNB-75 CNS was 23.4%; in the assay on SNB-19 CNS, 30%; in the assay with LOX IMVI melanoma, 20%; in the assay on MOLT-4 leukemia, 2.27% (active); in the assay on SR leukemia, 3% (active); in the assay on RPMI-8226 leukemia, -16% (active). Besides, the growth with SK-OV-3 ovarian is 10.7%; with MDA-MB-468 breast, -8.06% (active).

With `O=C(CN1CCN(c2ncnc3c2cnn3-c2ccccc2)CC1)Nc1ccc(Br)cc1`, the growth in the assay with NCI-H226 lung is 62.5%; with NCI-H322M lung it was 77.2%; with HOP-62 NSCLC it was 84.6%; in the assay with NCI-H460 lung it was 57.7%; in the assay with NCI-H522 lung, -80.3% (active); in the assay on COLO 205 colon it was 70.6%. The growth in the assay with DU-145 prostate is 67.9%; in the assay with K-562 leukemia, 42.8%; with SF-539 CNS, 82.3%; in the assay on M14 melanoma, 59.3%; in the assay with HCT-15 colon it was 45.2%; in the assay with HT29 colon, 73.3%. For the same molecule, the growth is 80.9% in the assay on SNB-75 CNS; 69.3% in the assay on SNB-19 CNS; 81.8% in the assay with LOX IMVI melanoma; 15% with MOLT-4 leukemia; 40.3% with SR leukemia; 42.6% in the assay with RPMI-8226 leukemia. Moreover, the growth in the assay on SK-OV-3 ovarian was 76.7%; in the assay on MDA-MB-468 breast, 49.2%.
